Laboratory results reported in ChEMBL document CHEMBL1961873, “Compounds: GSK PKIS; Assays: Nanosyn kinase panel” (2012).

Legend:
[1] = target: T1, Inhibitor of nuclear factor kappa-B kinase subunit epsilon (Homo sapiens) (UniProt Q14164); settings: at 1 µM;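 also: reported values are averaged percent inhibition figures against human IKKε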
T1 sequence (whole entry): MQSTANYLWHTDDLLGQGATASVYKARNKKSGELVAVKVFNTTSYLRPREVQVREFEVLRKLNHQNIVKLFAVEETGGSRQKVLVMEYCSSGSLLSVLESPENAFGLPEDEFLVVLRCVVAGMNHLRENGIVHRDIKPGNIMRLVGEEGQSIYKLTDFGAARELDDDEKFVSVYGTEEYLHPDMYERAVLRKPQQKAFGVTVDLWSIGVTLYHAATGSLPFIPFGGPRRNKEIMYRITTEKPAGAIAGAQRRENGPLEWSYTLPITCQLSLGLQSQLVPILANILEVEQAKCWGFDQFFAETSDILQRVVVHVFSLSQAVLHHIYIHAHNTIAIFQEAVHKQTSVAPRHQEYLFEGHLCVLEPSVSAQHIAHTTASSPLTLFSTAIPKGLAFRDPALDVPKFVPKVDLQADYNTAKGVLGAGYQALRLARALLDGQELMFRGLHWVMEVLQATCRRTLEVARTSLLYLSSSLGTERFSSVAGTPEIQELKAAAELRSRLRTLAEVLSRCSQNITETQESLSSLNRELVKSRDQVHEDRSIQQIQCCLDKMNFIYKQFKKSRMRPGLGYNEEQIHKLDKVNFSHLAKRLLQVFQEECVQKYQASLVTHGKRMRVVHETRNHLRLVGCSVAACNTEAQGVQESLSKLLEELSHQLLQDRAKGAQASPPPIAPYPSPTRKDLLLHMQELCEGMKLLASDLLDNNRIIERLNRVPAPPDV

[2] = target: T2, Serine/threonine-protein kinase Nek1 (Homo sapiens) (UniProt Q96PY6); settings: at 0.1 µM
T2 sequence (whole entry): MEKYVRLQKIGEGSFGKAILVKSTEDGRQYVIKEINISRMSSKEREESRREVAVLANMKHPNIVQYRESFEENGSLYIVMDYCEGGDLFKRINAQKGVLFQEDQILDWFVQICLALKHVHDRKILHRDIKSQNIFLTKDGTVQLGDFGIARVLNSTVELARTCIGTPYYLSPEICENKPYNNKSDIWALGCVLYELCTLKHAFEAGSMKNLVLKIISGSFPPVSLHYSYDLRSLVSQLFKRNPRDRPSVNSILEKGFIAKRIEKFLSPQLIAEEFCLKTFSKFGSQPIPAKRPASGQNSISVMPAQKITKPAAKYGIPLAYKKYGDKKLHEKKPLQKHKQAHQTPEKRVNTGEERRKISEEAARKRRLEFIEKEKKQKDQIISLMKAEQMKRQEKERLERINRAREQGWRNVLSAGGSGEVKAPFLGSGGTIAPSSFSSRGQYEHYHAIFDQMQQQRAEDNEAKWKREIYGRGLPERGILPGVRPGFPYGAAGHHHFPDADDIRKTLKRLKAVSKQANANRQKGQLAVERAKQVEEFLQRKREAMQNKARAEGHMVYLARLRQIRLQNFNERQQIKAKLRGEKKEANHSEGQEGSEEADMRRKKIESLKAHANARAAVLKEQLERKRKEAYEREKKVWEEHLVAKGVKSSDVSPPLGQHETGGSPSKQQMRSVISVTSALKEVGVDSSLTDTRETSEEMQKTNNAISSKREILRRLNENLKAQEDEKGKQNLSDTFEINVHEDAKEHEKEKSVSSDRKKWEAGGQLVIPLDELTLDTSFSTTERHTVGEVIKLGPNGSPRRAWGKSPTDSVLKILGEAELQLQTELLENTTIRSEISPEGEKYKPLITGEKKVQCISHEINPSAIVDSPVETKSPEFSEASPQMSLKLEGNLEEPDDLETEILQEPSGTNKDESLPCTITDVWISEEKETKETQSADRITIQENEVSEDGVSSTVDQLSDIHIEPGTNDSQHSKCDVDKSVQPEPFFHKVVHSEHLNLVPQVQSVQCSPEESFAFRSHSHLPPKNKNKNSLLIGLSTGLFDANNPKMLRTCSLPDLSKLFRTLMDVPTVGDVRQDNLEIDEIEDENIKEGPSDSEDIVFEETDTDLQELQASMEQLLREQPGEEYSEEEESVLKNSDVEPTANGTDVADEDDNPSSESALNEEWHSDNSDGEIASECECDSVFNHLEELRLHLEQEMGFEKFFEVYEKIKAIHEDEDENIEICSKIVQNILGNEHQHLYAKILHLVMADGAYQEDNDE

[3] = target: T2, Serine/threonine-protein kinase Nek1 (Homo sapiens); settings: at 1 µM
[4] = target: T3, Serine/threonine-protein kinase Nek2 (Homo sapiens) (UniProt P51955); settings: at 0.1 µM
T3 sequence (whole entry): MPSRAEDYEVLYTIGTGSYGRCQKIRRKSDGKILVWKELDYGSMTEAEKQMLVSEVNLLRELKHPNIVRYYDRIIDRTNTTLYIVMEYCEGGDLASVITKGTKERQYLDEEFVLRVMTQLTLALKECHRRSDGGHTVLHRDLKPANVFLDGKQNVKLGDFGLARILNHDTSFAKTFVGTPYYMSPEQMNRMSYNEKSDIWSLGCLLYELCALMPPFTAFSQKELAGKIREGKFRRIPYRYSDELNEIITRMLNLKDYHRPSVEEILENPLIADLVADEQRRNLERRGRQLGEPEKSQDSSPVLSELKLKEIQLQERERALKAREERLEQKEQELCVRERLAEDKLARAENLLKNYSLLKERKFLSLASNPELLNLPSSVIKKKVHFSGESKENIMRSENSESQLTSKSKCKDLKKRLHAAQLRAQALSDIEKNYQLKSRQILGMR

[5] = target: T3, Serine/threonine-protein kinase Nek2 (Homo sapiens); settings: at 1 µM
[6] = target: Serine/threonine-protein kinase Nek6 (Homo sapiens) (UniProt Q9HC98); settings: at 0.1 µM
[7] = target: Serine/threonine-protein kinase Nek6 (Homo sapiens) (UniProt Q9HC98); settings: at 1 µM
[8] = target: Serine/threonine-protein kinase Nek7 (Homo sapiens) (UniProt Q8TDX7); settings: at 0.1 µM
[9] = target: Serine/threonine-protein kinase Nek7 (Homo sapiens) (UniProt Q8TDX7); settings: at 1 µM
[10] = target: T4, Serine/threonine-protein kinase Nek9 (Homo sapiens) (UniProt Q8TD19); settings: at 0.1 µM
T4 sequence (whole entry): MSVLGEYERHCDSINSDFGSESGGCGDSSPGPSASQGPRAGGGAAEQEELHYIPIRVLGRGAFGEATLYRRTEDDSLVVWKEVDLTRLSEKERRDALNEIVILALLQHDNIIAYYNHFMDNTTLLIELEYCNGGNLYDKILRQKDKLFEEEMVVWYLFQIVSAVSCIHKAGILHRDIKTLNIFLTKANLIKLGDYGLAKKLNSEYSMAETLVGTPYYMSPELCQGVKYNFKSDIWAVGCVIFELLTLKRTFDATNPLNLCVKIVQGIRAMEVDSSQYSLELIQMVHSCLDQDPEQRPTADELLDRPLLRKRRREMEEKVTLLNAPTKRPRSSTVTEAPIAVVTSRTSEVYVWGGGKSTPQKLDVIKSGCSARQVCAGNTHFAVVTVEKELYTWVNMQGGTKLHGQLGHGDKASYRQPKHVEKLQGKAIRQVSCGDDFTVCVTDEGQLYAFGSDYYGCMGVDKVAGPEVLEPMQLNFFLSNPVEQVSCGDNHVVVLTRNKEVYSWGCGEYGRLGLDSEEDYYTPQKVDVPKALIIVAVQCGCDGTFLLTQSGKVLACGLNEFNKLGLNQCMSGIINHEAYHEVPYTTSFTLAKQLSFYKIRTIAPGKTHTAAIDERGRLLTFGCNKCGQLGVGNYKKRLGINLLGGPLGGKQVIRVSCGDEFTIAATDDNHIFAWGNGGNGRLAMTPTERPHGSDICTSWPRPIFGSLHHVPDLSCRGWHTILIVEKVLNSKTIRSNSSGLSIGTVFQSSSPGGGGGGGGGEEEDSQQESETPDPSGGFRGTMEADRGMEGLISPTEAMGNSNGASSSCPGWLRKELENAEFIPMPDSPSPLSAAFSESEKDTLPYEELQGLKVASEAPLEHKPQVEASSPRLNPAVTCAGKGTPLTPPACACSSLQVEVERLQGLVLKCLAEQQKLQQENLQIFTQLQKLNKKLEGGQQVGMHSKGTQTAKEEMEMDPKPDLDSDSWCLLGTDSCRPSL

[11] = target: T4, Serine/threonine-protein kinase Nek9 (Homo sapiens); settings: at 1 µM
[12] = target: Serine/threonine-protein kinase PLK1 (Homo sapiens) (UniProt P53350); settings: at 0.1 µM
[13] = target: Serine/threonine-protein kinase PLK1 (Homo sapiens) (UniProt P53350); settings: at 1 µM
[14] = target: T5, Dual specificity protein kinase TTK (Homo sapiens) (UniProt P33981); settings: at 0.1 µM
T5 sequence (whole entry): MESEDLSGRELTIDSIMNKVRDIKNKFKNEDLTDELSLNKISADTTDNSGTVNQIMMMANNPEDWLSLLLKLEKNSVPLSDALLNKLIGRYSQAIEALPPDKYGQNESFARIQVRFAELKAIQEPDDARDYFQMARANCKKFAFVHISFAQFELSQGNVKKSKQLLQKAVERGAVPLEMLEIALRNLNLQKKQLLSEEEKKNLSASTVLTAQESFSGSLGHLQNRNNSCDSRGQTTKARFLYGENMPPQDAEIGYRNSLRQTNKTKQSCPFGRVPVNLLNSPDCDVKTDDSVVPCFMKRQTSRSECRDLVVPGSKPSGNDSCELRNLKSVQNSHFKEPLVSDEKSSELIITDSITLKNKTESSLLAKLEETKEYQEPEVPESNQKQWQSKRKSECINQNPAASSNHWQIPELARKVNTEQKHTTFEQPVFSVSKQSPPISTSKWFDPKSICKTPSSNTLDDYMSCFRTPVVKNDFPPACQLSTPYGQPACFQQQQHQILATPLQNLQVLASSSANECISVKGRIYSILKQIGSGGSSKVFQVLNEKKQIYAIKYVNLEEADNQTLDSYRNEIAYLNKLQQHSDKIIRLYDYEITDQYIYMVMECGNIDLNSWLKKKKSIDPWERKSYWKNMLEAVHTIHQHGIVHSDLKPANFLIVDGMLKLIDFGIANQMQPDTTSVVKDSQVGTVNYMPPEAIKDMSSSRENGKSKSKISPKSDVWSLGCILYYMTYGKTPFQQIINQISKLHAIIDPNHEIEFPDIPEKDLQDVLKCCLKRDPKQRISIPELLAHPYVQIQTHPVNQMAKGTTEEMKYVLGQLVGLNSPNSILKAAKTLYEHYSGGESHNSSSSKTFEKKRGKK

[15] = tested on: T6, Receptor-type tyrosine-protein kinase FLT3 (Homo sapiens), P36888 [D835Y]; settings: at 1 µM
T6 sequence (whole entry): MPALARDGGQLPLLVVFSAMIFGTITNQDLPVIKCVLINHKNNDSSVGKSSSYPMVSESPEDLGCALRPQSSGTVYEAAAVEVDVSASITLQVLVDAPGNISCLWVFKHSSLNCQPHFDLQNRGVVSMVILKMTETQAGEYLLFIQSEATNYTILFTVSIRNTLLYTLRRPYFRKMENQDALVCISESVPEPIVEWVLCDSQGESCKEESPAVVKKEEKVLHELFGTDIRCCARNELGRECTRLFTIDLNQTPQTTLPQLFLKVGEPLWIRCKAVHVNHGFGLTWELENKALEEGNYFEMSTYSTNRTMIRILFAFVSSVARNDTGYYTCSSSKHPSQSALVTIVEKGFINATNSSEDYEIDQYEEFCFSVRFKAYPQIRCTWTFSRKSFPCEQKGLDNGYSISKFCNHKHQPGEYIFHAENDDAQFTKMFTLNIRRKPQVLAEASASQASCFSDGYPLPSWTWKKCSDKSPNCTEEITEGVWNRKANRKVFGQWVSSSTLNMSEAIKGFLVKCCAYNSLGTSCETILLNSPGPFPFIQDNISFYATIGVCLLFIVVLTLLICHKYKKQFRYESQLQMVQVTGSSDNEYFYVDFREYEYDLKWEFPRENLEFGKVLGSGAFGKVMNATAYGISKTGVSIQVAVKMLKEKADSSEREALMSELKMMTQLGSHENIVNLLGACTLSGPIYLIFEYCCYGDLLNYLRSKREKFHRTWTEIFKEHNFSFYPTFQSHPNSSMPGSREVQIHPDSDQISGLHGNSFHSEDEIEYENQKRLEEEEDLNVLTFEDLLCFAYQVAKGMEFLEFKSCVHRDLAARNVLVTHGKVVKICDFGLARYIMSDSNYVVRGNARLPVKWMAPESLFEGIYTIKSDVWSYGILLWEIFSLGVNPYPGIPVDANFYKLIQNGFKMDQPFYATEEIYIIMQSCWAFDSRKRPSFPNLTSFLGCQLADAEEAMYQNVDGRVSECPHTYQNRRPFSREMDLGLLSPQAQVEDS

[16] = target: Vascular endothelial growth factor receptor 3 (Homo sapiens) (UniProt P35916); settings: at 0.1 µM
[17] = target: Vascular endothelial growth factor receptor 3 (Homo sapiens) (UniProt P35916); settings: at 1 µM
[18] = target: Macrophage colony-stimulating factor 1 receptor (Homo sapiens) (UniProt P07333); settings: at 0.1 µM
[19] = target: Macrophage colony-stimulating factor 1 receptor (Homo sapiens) (UniProt P07333); settings: at 1 µM
[20] = target: Tyrosine-protein kinase Fyn (Homo sapiens) (UniProt P06241); settings: at 0.1 µM
Chain of Tyrosine-protein kinase Fyn (Homo sapiens) (P06241 2-537 limits assumed): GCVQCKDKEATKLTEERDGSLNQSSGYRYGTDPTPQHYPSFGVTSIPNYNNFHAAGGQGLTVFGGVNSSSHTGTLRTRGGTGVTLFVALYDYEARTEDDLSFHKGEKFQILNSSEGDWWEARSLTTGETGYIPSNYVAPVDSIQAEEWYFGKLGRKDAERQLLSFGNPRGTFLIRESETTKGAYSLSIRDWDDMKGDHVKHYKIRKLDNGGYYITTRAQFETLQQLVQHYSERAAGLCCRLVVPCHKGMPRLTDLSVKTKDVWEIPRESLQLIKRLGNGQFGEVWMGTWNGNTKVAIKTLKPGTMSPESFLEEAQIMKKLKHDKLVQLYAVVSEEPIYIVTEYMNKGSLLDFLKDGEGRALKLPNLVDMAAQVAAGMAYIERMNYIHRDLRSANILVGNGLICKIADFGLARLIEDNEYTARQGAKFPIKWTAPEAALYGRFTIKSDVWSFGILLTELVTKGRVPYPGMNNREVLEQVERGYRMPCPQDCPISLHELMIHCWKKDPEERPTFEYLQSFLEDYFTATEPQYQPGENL

Chain of Vascular endothelial growth factor receptor 3 (Homo sapiens) (P35916 whole entry): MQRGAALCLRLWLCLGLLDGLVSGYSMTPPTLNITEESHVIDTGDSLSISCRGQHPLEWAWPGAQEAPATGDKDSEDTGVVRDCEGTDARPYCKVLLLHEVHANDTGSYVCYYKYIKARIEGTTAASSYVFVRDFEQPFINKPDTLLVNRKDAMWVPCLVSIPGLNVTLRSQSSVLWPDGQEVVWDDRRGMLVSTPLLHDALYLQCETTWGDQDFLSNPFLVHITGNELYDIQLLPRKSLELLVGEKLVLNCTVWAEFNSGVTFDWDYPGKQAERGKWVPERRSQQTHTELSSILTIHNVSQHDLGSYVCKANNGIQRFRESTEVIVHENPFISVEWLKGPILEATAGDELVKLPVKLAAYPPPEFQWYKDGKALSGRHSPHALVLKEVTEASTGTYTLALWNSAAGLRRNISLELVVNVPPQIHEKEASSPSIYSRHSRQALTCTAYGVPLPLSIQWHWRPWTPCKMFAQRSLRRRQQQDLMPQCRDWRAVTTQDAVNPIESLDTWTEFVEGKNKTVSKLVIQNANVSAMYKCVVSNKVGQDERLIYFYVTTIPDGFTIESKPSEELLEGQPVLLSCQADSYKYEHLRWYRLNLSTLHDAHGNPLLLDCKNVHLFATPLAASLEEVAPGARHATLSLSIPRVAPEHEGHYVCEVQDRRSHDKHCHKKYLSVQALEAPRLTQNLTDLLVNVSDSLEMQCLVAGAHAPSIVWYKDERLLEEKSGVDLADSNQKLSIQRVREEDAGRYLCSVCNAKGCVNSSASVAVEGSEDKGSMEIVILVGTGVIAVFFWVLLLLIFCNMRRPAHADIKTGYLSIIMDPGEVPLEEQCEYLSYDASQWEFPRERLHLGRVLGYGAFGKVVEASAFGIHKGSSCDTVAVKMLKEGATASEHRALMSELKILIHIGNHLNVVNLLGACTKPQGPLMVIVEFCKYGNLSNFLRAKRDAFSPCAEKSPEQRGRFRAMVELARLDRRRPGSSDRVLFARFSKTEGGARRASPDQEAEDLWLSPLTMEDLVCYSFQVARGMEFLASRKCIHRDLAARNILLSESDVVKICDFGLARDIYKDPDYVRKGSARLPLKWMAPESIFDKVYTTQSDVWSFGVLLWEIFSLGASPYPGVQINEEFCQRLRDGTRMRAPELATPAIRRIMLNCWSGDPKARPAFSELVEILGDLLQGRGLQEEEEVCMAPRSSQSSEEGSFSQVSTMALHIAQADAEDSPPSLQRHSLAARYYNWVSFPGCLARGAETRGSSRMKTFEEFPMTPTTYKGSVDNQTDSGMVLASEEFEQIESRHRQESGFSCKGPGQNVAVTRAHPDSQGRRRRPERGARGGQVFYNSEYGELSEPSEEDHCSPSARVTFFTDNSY
Chain of Serine/threonine-protein kinase Nek7 (Homo sapiens) (Q8TDX7 whole entry, looked up): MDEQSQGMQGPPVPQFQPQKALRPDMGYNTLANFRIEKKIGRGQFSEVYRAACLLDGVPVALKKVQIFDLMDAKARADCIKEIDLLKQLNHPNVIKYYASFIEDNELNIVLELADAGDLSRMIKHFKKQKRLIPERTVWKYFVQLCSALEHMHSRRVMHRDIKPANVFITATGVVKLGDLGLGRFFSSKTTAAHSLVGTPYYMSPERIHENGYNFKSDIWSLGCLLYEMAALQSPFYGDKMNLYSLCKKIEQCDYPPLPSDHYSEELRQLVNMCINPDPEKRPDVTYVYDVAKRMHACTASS
Chain of Serine/threonine-protein kinase Nek6 (Homo sapiens) (Q9HC98 whole entry): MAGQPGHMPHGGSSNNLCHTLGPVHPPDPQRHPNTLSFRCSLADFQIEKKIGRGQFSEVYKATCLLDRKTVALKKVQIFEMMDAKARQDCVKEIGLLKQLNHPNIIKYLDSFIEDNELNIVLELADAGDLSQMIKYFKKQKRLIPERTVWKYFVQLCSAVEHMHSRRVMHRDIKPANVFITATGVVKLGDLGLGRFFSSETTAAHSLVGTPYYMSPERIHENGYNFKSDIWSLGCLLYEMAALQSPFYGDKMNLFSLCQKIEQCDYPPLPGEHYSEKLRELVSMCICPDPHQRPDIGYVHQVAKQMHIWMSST
Chain of Macrophage colony-stimulating factor 1 receptor (Homo sapiens) (P07333 whole entry): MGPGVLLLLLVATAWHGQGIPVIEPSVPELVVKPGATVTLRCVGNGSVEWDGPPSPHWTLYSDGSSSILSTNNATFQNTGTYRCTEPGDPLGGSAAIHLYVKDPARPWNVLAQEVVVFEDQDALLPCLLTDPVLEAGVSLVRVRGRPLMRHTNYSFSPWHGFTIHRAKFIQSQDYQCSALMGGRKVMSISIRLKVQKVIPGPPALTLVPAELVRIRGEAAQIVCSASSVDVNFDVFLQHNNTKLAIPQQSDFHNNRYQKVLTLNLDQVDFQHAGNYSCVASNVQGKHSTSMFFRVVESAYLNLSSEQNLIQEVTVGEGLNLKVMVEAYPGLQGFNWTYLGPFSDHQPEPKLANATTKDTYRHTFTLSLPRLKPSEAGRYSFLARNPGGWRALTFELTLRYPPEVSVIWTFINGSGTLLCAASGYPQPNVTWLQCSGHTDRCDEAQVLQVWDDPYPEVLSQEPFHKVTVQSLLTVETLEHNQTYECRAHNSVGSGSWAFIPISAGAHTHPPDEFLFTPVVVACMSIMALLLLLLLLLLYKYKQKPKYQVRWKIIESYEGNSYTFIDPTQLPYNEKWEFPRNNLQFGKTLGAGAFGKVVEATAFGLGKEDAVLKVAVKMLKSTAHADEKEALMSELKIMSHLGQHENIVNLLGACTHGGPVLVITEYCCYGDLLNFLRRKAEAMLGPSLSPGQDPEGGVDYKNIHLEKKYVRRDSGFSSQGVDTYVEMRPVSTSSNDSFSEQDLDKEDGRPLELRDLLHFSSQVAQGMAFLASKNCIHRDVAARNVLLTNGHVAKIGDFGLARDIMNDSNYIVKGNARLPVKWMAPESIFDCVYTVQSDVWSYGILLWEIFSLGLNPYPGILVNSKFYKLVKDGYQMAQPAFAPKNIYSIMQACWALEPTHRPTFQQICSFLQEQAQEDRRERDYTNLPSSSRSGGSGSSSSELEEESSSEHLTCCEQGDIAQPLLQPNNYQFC
Chain of Serine/threonine-protein kinase PLK1 (Homo sapiens) (P53350 whole entry): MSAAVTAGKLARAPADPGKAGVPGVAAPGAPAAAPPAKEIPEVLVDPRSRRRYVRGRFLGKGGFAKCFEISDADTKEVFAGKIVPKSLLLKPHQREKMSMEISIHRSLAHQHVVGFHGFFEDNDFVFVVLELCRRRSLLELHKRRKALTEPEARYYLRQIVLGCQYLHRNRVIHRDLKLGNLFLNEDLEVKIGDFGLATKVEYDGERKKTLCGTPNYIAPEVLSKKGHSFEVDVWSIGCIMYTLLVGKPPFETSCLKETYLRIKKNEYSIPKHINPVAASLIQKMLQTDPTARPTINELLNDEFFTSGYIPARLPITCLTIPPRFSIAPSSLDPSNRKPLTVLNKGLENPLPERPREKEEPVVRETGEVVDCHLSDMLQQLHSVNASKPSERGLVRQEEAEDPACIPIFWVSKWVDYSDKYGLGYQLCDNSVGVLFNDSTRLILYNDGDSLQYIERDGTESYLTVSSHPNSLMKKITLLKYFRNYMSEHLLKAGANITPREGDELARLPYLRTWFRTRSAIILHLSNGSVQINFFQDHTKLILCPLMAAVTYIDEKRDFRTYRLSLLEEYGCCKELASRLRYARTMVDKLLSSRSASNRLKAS

Structure (SMILES)	inhibition [1] [%]	inhibition [2] [%]	inhibition [3] [%]	inhibition [4] [%]	inhibition [5] [%]	inhibition [6] [%]	inhibition [7] [%]	inhibition [8] [%]	inhibition [9] [%]	inhibition [10] [%]	inhibition [11] [%]	inhibition [12] [%]	inhibition [13] [%]	inhibition [14] [%]	inhibition [15] [%]	inhibition [16] [%]	inhibition [17] [%]	inhibition [18] [%]	inhibition [19] [%]	inhibition [20] [%]
NS(=O)(=O)c1ccc(N/N=C2\C(=O)Nc3ccc4ncccc4c32)cc1	44.7	1.98	5.54	3.42	4.79	-0.98	-0.3	4.59	7.69	9.44	41	2.36	2.5	61.2	80.4	43.9	86	34.8	79.3	8.75
FC(F)(F)c1cccc(-c2nn3ncccc3c2-c2ccnc(Nc3ccc4c(c3)OCCO4)n2)c1	2.87	1.52	0.83	3.63	3.89	0.6	-0.45	4.18	2.91	3.97	1.67	1.26	0.65	6.38	3.11	3.34	18.5	1.23	7.02	7.47
COc1ccc(-c2nn3ncccc3c2-c2ccnc(Nc3ccc4c(c3)OCCO4)n2)cc1	-0.27	0.11	2.9	-0.55	3.9	-0.41	0.26	2.18	1.38	6.4	8.39	2.68	2.45	4.08	0.07	8.62	56.4	19.6	66.8	5.65
